# In ChEMBL document CHEMBL3988442, “University of Dundee, Small-Polar-MMV Screening Library” (2021):
# Assays:
# [1] = target: T1, Aspartate--tRNA(Asp/Asn) ligase (Mycobacterium tuberculosis (strain ATCC 25618 / H37Rv)) (UniProt P9WFW3); test: Assay for Asp RNA synthetase-1 from Mycobacterium tuberculosis; format: functional; set-up: scale not given: direction of the effect not stated beside the values; settings: 30 µM; further: in the data most compounds retested in dose-response had high values
# T1 sequence (whole entry): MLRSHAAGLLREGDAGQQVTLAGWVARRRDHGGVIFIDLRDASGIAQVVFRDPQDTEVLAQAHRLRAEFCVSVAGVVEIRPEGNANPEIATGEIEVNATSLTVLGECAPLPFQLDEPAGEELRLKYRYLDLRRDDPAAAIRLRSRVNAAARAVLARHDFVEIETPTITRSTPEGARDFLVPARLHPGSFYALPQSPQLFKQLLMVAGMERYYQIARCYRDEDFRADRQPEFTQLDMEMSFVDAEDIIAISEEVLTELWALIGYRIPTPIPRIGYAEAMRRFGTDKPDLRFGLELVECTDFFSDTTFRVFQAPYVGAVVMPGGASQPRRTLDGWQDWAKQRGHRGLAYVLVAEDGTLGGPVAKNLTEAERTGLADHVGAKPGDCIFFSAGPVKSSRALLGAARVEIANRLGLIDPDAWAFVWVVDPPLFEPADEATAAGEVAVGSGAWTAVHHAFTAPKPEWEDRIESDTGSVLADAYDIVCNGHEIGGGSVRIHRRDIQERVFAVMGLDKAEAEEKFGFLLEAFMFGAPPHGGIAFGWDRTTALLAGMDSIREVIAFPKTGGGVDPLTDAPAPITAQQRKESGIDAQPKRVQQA
# [2] = target: Shiga toxin 2 (Escherichia coli O157:H7) (UniProt P09385+P09386); test: E. coli 0.157:H7 Shiga Toxin SOP - stx2 screening assay; format: functional; set-up: scale not given: direction of the effect not stated beside the values; settings: 30 µM
Structure (SMILES),Percent Effect [1] [%],Percent Effect [2] [%]
O=C(CN1CCCC1Cn1cccn1)NC1CCOCC1 (centres undefined),-1.71,13.3
Cn1nc2c(cc1=O)CN(Cc1nc(-c3cccs3)no1)CC2,1.81,3.81
Cc1ncsc1C(=O)NC1CCN(CC(=O)NCc2ccccc2)CC1,1.54,34.9
Cc1cnn(CC2CN(CC(=O)Nc3nnc(C)s3)CCO2)c1 (centres undefined),-4.68,7.65
Cc1cc(C)n(CC2CN(Cc3cccc(C(N)=O)c3)CCO2)n1 (centres undefined),-8.8,-5.62
Cc1ccc(-c2cc(CNC(=O)N3CCC(CO)CC3)on2)cc1,3.99,16.1
Cc1c(C(=O)N2CCCC2c2cnn(C)c2)nnn1-c1ccccc1 (centres undefined),-1.92,-11.8
Fc1ccc(CN2CCCC(c3nnc(-c4cnccn4)o3)C2)cc1F (centres undefined),2.55,-5.16
O=c1nc(SCc2ccncc2)c2c(n1CCO)CCCC2,-6.81,-5.81
CC(=O)c1ccc(OCC(=O)NC(C)CCc2ccco2)cc1 (centres undefined),4.56,-18.5
O=C(CN1CCCCC1Cn1cncn1)NCCC1=CCCCC1 (centres undefined),2.88,11.4
COc1ccnc(N2CCN(C(=O)Cc3ccc(C)s3)CC2)n1,2.36,5.8
CN(C)C(=O)CN1C(=O)CCC12CCN(Cc1ccc(F)cc1)CC2,1.43,-5.2
CCc1cnc(N2CCC3(CC2)CN(c2cccnc2)C(=O)CO3)nc1,6.49,-6.76
CCCc1noc(CCC(=O)N2CCCC2c2ccsc2)n1 (centres undefined),-1.06,8.4
CC(C)c1ccc(C(C)NC(=O)N2CCC(n3cncn3)CC2)cc1 (centres undefined),-0.885,3.93
Cn1cnc2c1CCN(Cc1ccc(C(=O)N3CCCC3)cc1)C2,0.745,-74.8
